Results filed as inconclusive are left out. Active and inactive are the calls of the source. Calls follow the shape of the dose curve; as a rule, active = well fitted inhibition curve with a large enough effect; inconclusive = small, poorly fitted or top-dose-only effect; inactive = flat fitted curve, though single readings scatter.
The molecules below were run against Calcium and integrin-binding protein 1 (Homo sapiens) (UniProt Q99828) (assay: Primary qHTS for Identification of Calcium Integrin Binding Protein 1 (CIB1) Competitor (AID 1508620; also: top concentration of the series differs between compounds)). Conditions: CIB1-GST / FITC-alphaIIb peptide fluorescence polarization; series mostly up to 114 µM; activity change, negative = inhibition: at the top concentration.
Sequence of Calcium and integrin-binding protein 1 (Homo sapiens) (Q99828 whole entry, looked up): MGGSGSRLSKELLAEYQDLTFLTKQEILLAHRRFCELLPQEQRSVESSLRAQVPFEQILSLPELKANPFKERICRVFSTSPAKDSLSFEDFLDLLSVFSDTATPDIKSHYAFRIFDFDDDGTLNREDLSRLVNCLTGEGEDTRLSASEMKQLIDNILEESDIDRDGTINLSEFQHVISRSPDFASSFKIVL
In short: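 Fluorescence polarization competition: GST-tagged CIB1 (1 uM final) preincubated with compound 15 min at room temperature, then FITC-labelled alphaIIb peptide (100 nM final) added. After 15 min at room temperature, polarization read at Ex 480/Em 540.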
% is scaled to controls: 0 for no effect and ±100 for the full control effect.

**Q.** Which “activity change, negative = inhibition” value does the source give for `Fc1cc(F)cc(Nc2nc(NC3CCCC3)nc(C3CO3)n2)c1` (stereo not given) here?
**A.** -3.61% (inactive)

**Q.** For `O=C1CCc2cc(S(=O)(=O)Nc3ccccc3-c3ccccc3)ccc2N1`, which “activity change, negative = inhibition” value is on record?
**A.** 1.77% (inactive)

**Q.** With `CNc1oc(-c2cccc3ncccc23)nc1C#N` as the molecule, how does the “activity change, negative = inhibition” value read?
**A.** -2.75% (inactive)

**Q.** `Cc1ccc(OCCn2c(CCNC(=O)C3CCC3)nc3ccccc32)cc1` was tested. Which “activity change, negative = inhibition” value did it give?
**A.** -4.31% (inactive)

**Q.** Which “activity change, negative = inhibition” value does the source give for `COc1ccc(C2Nc3ccccc3C(=O)N2Cc2ccco2)cc1CSc1c(C)cccc1C` (stereo not given) here?
**A.** -4.02% (inactive)

**Q.** With `O=C(OCC#CCSc1nnc(-c2cccc3ccccc23)o1)C1CCC1` as the molecule, how does the “activity change, negative = inhibition” value read?
**A.** -3.57% (inactive)

**Q.** With `CN(C)CCNc1ncnc2ccc(-c3ccc4c(c3)OCO4)cc12` as the molecule, how does the “activity change, negative = inhibition” value read?
**A.** 3.94% (inactive)

**Q.** How did the “activity change, negative = inhibition” value turn out when `O=C(NCc1ccc(F)cc1)n1cc(P(=S)(c2ccccc2)c2ccccc2)c2ccccc21` was run?
**A.** 2.15% (inactive)

**Q.** For `O=c1c2ccccc2nc2sc(Nc3ccc(Sc4ccccc4)cc3)nn12`, which “activity change, negative = inhibition” value is on record?
**A.** 2.89% (inactive)

**Q.** Which “activity change, negative = inhibition” value does the source give for `CCN(CC)c1ccc(NC(=O)CN(C)Cc2c(O)ccc3ccccc23)cc1` here?
**A.** -1.54% (inactive)

**Q.** Which “activity change, negative = inhibition” value does the source give for `O=C(O)c1ccc(-c2cccc(-c3nn4c(=O)cc(N5CCNCC5)nc4s3)c2)cc1` here?
**A.** 1.37% (inactive)

**Q.** For `Cc1cccc(-n2cnc3cc(C(=O)N4CCCC(C)(C)C4)ccc32)c1`, which “activity change, negative = inhibition” value is on record?
**A.** -0.693% (inactive)

**Q.** With `O=C(Nc1ccc(-c2nc3ccccc3[nH]2)cc1)c1ccncc1` as the molecule, how does the “activity change, negative = inhibition” value read?
**A.** 2.59% (inactive)

**Q.** With `C=C(C)c1cc2c(s1)c1cnn(Cc3ccccc3F)c(=O)c1n2C` as the molecule, how does the “activity change, negative = inhibition” value read?
**A.** -0.797% (inactive)

**Q.** With `COc1cccc(C2N=C(Nc3nc4ccccc4o3)NC3=C2C(=O)CCC3)c1` (stereo not given) as the molecule, how does the “activity change, negative = inhibition” value read?
**A.** -13.4% (inactive)

**Q.** How did the “activity change, negative = inhibition” value turn out when `CC(=O)Nc1sc2c(c1-c1cccnc1)CCNC2` was run?
**A.** 7.05% (inactive)

**Q.** For `Cc1ccc(OCCn2c(CCNC(=O)c3ccccc3[N+](=O)[O-])nc3ccccc32)cc1`, which “activity change, negative = inhibition” value is on record?
**A.** 7.44% (inactive)

**Q.** Which “activity change, negative = inhibition” value does the source give for `CC(Nc1nc(-c2ccccc2C(F)(F)F)nc2ccccc12)c1ccc(-c2ccncc2)cc1` (stereo not given) here?
**A.** 6.59% (inactive)

**Q.** With `Cc1nc(CN=C2NC3=C(C(=O)CCC3)C(c3[nH]ncc3Cl)N2)cs1` (stereo not given) as the molecule, how does the “activity change, negative = inhibition” value read?
**A.** -2.94% (inactive)

**Q.** For `Cc1ccc(OCCn2c(CCNC(=O)CCc3ccccc3Br)nc3ccccc32)cc1`, which “activity change, negative = inhibition” value is on record?
**A.** 17.1% (inactive)

**Q.** How did the “activity change, negative = inhibition” value turn out when `c1cncc(-c2ccc3ncnc(NCc4ccc5c(c4)OCO5)c3c2)c1` was run?
**A.** -9.15% (inactive)

**Q.** How did the “activity change, negative = inhibition” value turn out when `O=[S+]([O-])(Nc1ccc(N2CCNCC2)cc1)c1ccc(NCc2ccc(Cl)cc2O)cc1` was run?
**A.** -4.33% (inactive)

**Q.** With `Cc1cnc(-c2ccccc2C(C)C)nc1NCc1ccc(-c2cccc(S(N)(=O)=O)c2)cc1` as the molecule, how does the “activity change, negative = inhibition” value read?
**A.** 6.54% (inactive)

**Q.** Which “activity change, negative = inhibition” value does the source give for `CCOc1ccc(CCNC(=O)c2cc3c(s2)CCC3)cc1OCC` here?
**A.** 19.4% (inactive)

**Q.** With `CCN(Cc1cccs1)c1ncnc2ccc(-c3ccc4c(c3)OCO4)cc12` as the molecule, how does the Potency read?
**A.** inactive

**Q.** `CC(=O)N(C(C)=O)n1c(C)nc2sc3c(c2c1=O)CCNC3` was tested. Which “activity change, negative = inhibition” value did it give?
**A.** -1.44% (inactive)

**Q.** How did the “activity change, negative = inhibition” value turn out when `O=S(=O)(Nc1nccs1)c1ccc(NCc2ccccc2)cc1` was run?
**A.** -2.6% (inactive)

**Q.** For `Cn1c2cc(C#N)sc2c2cnn(Cc3ccccc3F)c(=O)c21`, which “activity change, negative = inhibition” value is on record?
**A.** -2.87% (inactive)

**Q.** `Cc1noc(C)c1-c1ccc2ncnc(NCc3ccc(F)c(F)c3)c2c1` was tested. Which “activity change, negative = inhibition” value did it give?
**A.** -2.03% (inactive)

**Q.** With `Cc1cc(NC(=O)Nc2nnc(-c3cccnc3)s2)ccc1Cl` as the molecule, how does the Potency read?
**A.** inactive

**Q.** How did the “activity change, negative = inhibition” value turn out when `COc1cc(O)c(C(CC(=O)N2CCC[C@@H](C)C2)c2ccc3c(c2)OCO3)c(OC)c1` (stereo not given in full) was run?
**A.** 1.86% [at 228 µM] (inactive)

**Q.** How did the “activity change, negative = inhibition” value turn out when `COc1cccc(C2=Nn3c(nnc3-c3ccccc3OC)SC2)c1` was run?
**A.** 2.7% (inactive)

**Q.** For `FC(F)(F)c1ccccc1-c1nc(NCc2ccc(-c3ccc(Cl)cc3)cc2)c2ccccc2n1`, which “activity change, negative = inhibition” value is on record?
**A.** 4.41% (inactive)

**Q.** With `Cc1ccnc(NC(=S)N[C@H]2CCN(c3cccc(C(F)(F)F)c3)C2)c1` as the molecule, how does the “activity change, negative = inhibition” value read?
**A.** -4.59% (inactive)

**Q.** For `CC(=O)Nc1sc2c(c1-c1cccc3c1sc1ccccc13)CCNC2`, which “activity change, negative = inhibition” value is on record?
**A.** 9.6% (inactive)

**Q.** Which “activity change, negative = inhibition” value does the source give for `Cc1cc(NS(=O)(=O)c2ccc(NC(=O)Cc3ccc(Cl)c(Cl)c3)cc2)on1` here?
**A.** -25.2% (inactive)

**Q.** For `Cc1cc2c(s1)c1cnn(Cc3ccccc3Br)c(=O)c1n2C`, which “activity change, negative = inhibition” value is on record?
**A.** 7.06% (inactive)

**Q.** How did the Potency turn out when `COc1ccc(C2Nc3ccccc3C(=O)N2Cc2ccco2)cc1COc1ccccc1` (stereo not given) was run?
**A.** inactive

**Q.** `O=[S+]([O-])(Nc1ccccc1)c1ccc(NCc2cccc(C(F)(F)F)c2F)cc1` was tested. Which “activity change, negative = inhibition” value did it give?
**A.** -3.91% (inactive)

**Q.** `COc1cc(F)cc(F)c1[S+](=O)([O-])N1CCN([S+](=O)([O-])c2ccc3c(c2)OCCO3)CC1` was tested. Which “activity change, negative = inhibition” value did it give?
**A.** 1.46% (inactive)

From PubChem BioAssay (NCATS)
